Mtb bLac sens – beta-lactam sensitization of Mtb H37Rv, H37Rv | M. tuberculosis H37Rv growth with meropenem, percent inhibition | inhibition, % at 25 µM | hit rate 0.27% among 330,000 | AID 434955, 2010; call rule not given here;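 also: growth measured after seven days incubation then overnight dye step; 0% = bacteria only wells and 100% = bacteria with antibiotic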
FadD28 binding – inhibitors of FadD28 bisubstrate probe binding, primary screen, biochemical, fluorescence polarization, single point. Mycobacterium tuberculosis FadD28 fatty-acid-AMP ligase. inhibition, % at 12.5 µM. hit rate 0.22% among 360,000. AID 588549, 2011; in the data active = inhibition above about 8.5%, passing the limit was not always enough; inconclusive = no clear call, values can overlap the other calls
Mtb UGM inh – M. tuberculosis UGM enzyme inhibitors, primary screen, biochemical, fluorescence polarization, single point. hit rate 0.06% among 320,000. UDP-galactopyranose mutase (Mycobacterium tuberculosis (strain ATCC 25618 / H37Rv)), …. inhibition, % at 10 µM. purified UGM, fluorescence polarization probe displacement; in the data active = inhibition above about 10%, passing the limit was not always enough; inconclusive = no clear call, values can overlap the other calls
Target sequence (P9WIQ1 whole entry, looked up): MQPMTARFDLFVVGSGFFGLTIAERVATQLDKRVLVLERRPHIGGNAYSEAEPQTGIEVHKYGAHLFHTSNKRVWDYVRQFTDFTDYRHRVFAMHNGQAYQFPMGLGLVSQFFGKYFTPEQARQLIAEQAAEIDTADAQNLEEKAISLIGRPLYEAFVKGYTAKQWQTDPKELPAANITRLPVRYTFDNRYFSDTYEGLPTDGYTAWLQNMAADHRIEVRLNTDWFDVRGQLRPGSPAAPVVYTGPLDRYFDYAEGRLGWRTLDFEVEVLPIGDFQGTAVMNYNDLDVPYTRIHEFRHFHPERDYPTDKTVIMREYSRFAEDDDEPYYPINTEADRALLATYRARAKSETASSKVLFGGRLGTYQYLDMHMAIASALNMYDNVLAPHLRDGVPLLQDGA
BH1578 lux ind – inducers of Vibrio cholerae quorum light production without autoinducers, primary screen, BH1578 luxS cqsA deficient, single point. activation, % at 18.7 µM. hit rate 0.16% among 350,000. V. cholerae BH1578 lux reporter, luminescence, 6 h; in the data active = activation mostly above about 9.7%, no sharp cut-off; inconclusive = no clear call, values can overlap the other calls; inactive = mostly below about 3.7%
Rv3671c inh – Rv3671c serine protease inhibitors, primary screen, biochemical, fluorescence polarization, M. tuberculosis H37Rv. P9WHR9. inhibition, % at 5.96 µM. AID 2606, 2010. hit rate 0.048% among 320,000; in the data active = inhibition above about 38%;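 also: extracellular domain of Rv3671c used as enzyme; 0% = enzyme with DMSO and 100% = no enzyme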
MazF activator – activators of E. coli MazEF toxin-antitoxin RNase, primary screen, biochemical, fluorescence, uHTS. hit rate 0.32% among 350,000. activation, % at 20 µM. Endoribonuclease toxin MazF (Escherichia coli (strain K12)), P0AE70. FAM/BHQ RNA-DNA oligo cleavage fluorescence, 5 h; in the data active = activation above about 50%
Target sequence (P0AE70 whole entry, looked up): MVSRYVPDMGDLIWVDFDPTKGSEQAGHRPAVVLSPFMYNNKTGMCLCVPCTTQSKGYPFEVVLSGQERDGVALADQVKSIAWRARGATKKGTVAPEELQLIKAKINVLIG
* marks the source's active call; other numbers are inactive results; i = inactive; ? = inconclusive; · = no result given; + = active, no number. This is a sample that favours compounds with a hit; in the whole collection about 0.74% have one here.

SMILES | Mtb bLac sens | FadD28 binding | Mtb UGM inh | BH1578 lux ind | Rv3671c inh | MazF activator
O=C(O)CN1C(=O)/C(=C\c2cn(CC(=O)N3CCOCC3)c3ccccc23)SC1=S | -7 | 1 | -22 | 2 | 6 | 191*
Nc1ccc2nc(-c3cccc(-c4nc5ccc(N)cc5[nH]4)n3)[nH]c2c1 | 4 | -2 | -3 | i | 1 | 9
N#CC(C(=O)NCc1ccccc1)c1nc2ccccc2nc1N1CCCC1 (stereo not given) | 3 | -3 | 5 | i | -25 | +
O=C(CC1N=C2c3ccccc3N=C(SCc3ccc(F)cc3)N2C1=O)NCc1ccco1 (stereo not given) | -3 | -3 | -1 | 17* | -8 | 10
COc1ccc(-n2c(O)c(/C=C3\C=Nc4ccc(Br)cc43)c(=O)[nH]c2=O)cc1 | 9 | -2 | 41* | i | -14 | -240
COc1cc2c3nnc(-c4ccc(F)cc4)c-3cn(Cc3cccc(F)c3)c2cc1OC | -2 | -1 | 8 | · | -14 | 212*
COc1ccc(NC(=O)C2Cc3c(-c4cccc(F)c4)ccnc3O2)cc1OC (stereo not given) | · | -2 | · | i | · | ·
CCn1c(SCC(=O)c2cccs2)nnc1-c1cccs1 | -9 | -1 | 0 | -7 | 9 | -7
O=C(O)c1cc(-c2ccc(/C=C3\NC(=O)N(c4ccccc4)C3=O)o2)ccc1Cl | 11 | 2 | 0 | 0 | -4 | -13
OC(CCCN1CCCCC1)(c1ccccc1)c1ccc(C(F)(F)F)cc1 (stereo not given) | · | -2 | · | i | · | 10
Cc1cc(NC(=O)CSc2nc(-c3ccc(Br)cc3)nc3c2c(=O)n(C)c(=O)n3C)no1 | -15 | -1 | -3 | 0 | 4 | 1
Cn1c(/C=C/c2ccccc2[N+](=O)[O-])nc2ccccc2c1=O | 10 | -1 | -1 | i | · | 233*
COc1cccc(/C=N/n2c(C3CCCCC3)n[nH]c2=S)c1O | -1 | 15* | 4 | i | · | 8
COc1ccc(CSCC(=O)Nc2ccc(S(=O)(=O)N3CCCCCC3)cc2)cc1 | 5 | 12* | 2 | 0 | -41 | 2
COc1ccc2c(c1)c1nc3ccccc3nc1n2Cc1ccc(OC)c(OC)c1 | 1 | -3 | 5 | 0 | -3 | 116*
Cc1ccc(NC(=O)Nc2c(C)[nH]c(=O)[nH]c2=O)cc1Cl | 3 | 0 | 2 | 0 | -8 | 9
CCOC(=O)C1Oc2ccccc2C(c2cccc3ccccc23)=C1C(=O)OC (stereo not given) | · | 0 | · | 0 | · | 146*
CCC(C)c1ccc(NC(=S)NCc2cccs2)cc1 (stereo not given) | 80 | 7 | 1 | 0 | 2 | -5
O=C(NCC1CCCO1)c1ccccc1-c1nc(-c2ccc(Cl)cc2)no1 (stereo not given) | 12 | -2 | 0 | 0 | 1 | -8
CC12CCC(=O)N1C(C(=O)Nc1cc(C(F)(F)F)ccc1N1CCOCC1)CS2 (stereo not given) | -2 | -1 | 2 | 1 | -4 | 5
CC(=O)OCC(=O)[C@@]12OC(C)(C)O[C@@H]1C[C@H]1[C@@H]3C[C@H](F)C4=CC(=O)C=C[C@]4(C)[C@@]3(F)[C@@H](O)C[C@@]12C | -4 | · | -1 | 21* | -2 | 7
COc1cc(NC(=O)c2ccccc2)c(OC)cc1NC(=O)Cc1ccc(Br)cc1 | 0 | 0 | 1 | 1 | -3 | 55*
COc1cc(/C=C2\SC(=S)N(C(C(=O)O)c3ccccc3)C2=O)cc(OC)c1OC (stereo not given) | 4 | 0 | 3 | 0 | -1 | -5
COC(=O)c1ccc(/C=N/Nc2nc(-c3ccc(C)cc3)cs2)cc1 | · | -4 | -1 | i | -7 | 52*
O=C(CNC(=O)OCc1ccccc1)Nc1ccc(F)cc1 | 1 | · | -2 | i | -11 | 1
SMILES | Mtb bLac sens | FadD28 binding | Mtb UGM inh | BH1578 lux ind | Rv3671c inh | MazF activator
C/C(=N\NS(=O)(=O)c1c(C)cc(C)cc1C)c1ccncc1 | -10 | -3 | 4 | i | -4 | -3
CSc1ncc(Cl)c(C(=O)Nc2nnc(SC/C=C/c3ccccc3)s2)n1 | 17 | 15* | 0 | i | -8 | -4
OC(c1cccc(OCc2ccccc2)c1)c1nnc(-c2ccccc2)o1 (stereo not given) | 29 | -4 | 0 | · | -2 | -13
N#CC(C#N)=C(N)/C(C#N)=C/c1cc(O)c(O)c(O)c1 | 4 | 13* | -1 | 0 | 4 | -43
CC(NC(=O)c1ccc2c(c1)OCCO2)C(=O)O (stereo not given) | 2 | -1 | -6 | i | -3 | 4
COc1ccc(C2CC(=O)Oc3cc(O)ccc32)cc1 (stereo not given) | · | -1 | · | i | · | 3
COc1ccc(/C=C/C(=O)NC(=S)N2CCN(C)CC2)cc1 | -6 | -1 | 1 | i | -7 | 51*
O=C(NC(c1ccc(Cl)cc1)c1cnccn1)C1CCN(CCCc2ccccc2)CC1 (stereo not given) | · | -1 | · | -1 | · | ·
Cc1nc(N)sc1C(=O)N/N=C/c1c[nH]c2ccccc12 | 18 | 9.9* | 0 | -2 | -4 | 7
C/C(=N/NS(=O)(=O)c1cccc([N+](=O)[O-])c1)c1c[nH]c2ccccc12 | 3 | -2 | 0 | 0 | 3 | 56*
CN(C)Cc1c(C(=O)N/N=C/c2cccc(OCc3ccccc3)c2)nnn1-c1nonc1N | 6 | -1 | 0 | -1 | -5 | -13
CCCCNC(=O)CN(c1cccc(F)c1)S(C)(=O)=O | 4 | 0 | 0 | -1 | 5 | 1
COc1ccccc1C(=O)N/C(N)=N/c1nc2ccccc2o1 | 3 | -3 | 3 | i | -5 | 61*
CC(=O)NC(C)(c1ccccc1)c1nc(-c2cccc3cccnc23)cs1 (stereo not given) | · | -1 | · | i | · | ·
COc1cc(O)oc1C=Nc1ccc(Cl)cc1Cl | -2 | -2 | 3 | i | -15 | -5
Cc1c(C(=O)O)cccc1-c1ccc(/C=N/n2cnnc2)o1 | 1 | 1 | 1 | 0 | -1 | -6
COc1ccc(S(=O)(=O)N2C[C@H]3CON(C)[C@H]3C[C@H]2c2ccc(-c3cc4ccccc4o3)cc2)cc1 | · | -1 | · | i | · | -37
Cc1ccc(CSCCNC(=O)c2ccc(NS(C)(=O)=O)cc2)cc1 | -7 | 15* | 0 | 1 | -7 | -3
CN(c1ccccc1)S(=O)(=O)c1ccc(NC(=O)CC(=O)c2ccccc2)cc1 | · | 25* | · | i | · | 23
CCN1C(=O)NC(=O)/C(=C\c2cn(CC(=O)N3CCCCC3)c3ccccc23)C1=O | 3 | 3 | 41* | i | -18 | 117*
Cc1n[nH]c(=O)c2c(NC(=O)CSc3nnc(-c4ccco4)n3C)oc(C)c12 | -2 | -1 | 47* | -1 | -6 | 1
O=C(CCN1C(=O)/C(=C/c2ccco2)SC1=S)Nc1ccc(C(=O)O)c(O)c1 | 27 | 11* | 1 | 0 | -19 | -7

Screens as filed in PubChem.
